# According to PubChem BioAssay AID1159580 (chemical genetic matrix, 2015):
# “And” between values parts separate entries of the source, which are not always exact repeats. Equal entries are not always repeated. Screen size: about 5,500 compounds; about 2,000 (36%) were called active. Not shown: some 18% with an inconclusive outcome. Some of the results follow. Unmarked numbers belong to inactive results. Cut-off read from the data, not from the text of the source: active = normalized growth mostly below about 0.91 (no sharp cut-off); inconclusive = no clear call, values can overlap the other calls; inactive = mostly above about 0.92.
# Assay: chemical genetic growth profiling, strain panel (AID 1159580);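 note: tested at 20 µM; growth read once vehicle control cultures reached saturation at 30 °C; 1 = growth at the plate median or of vehicle wells; lower values mean less growth of the strain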
# Settings: S. cerevisiae deletion strains, growth OD
structure (smiles),measurement,setting,value
CC(NCCc1ccc(O)cc1)C(O)c1ccc(O)cc1 (centres undefined),normalized growth,"locus YAL021C, strain ccr4, hits give low values",0.997
same,normalized growth,"locus YAL026C, strain drs2, hits give low values",0.504 (active)
same,normalized growth,"locus YAL030W, strain snc1, hits give low values",1.01
same,normalized growth,"locus YBL061C, strain skt5, hits give low values",0.991
same,normalized growth,"locus YBR009C, strain hhf1, hits give low values",1.04
same,normalized growth,"locus YBR021W, strain FUR4, hits give low values",0.962
same,normalized growth,"locus YBR023C, strain chs3, hits give low values",0.989
same,normalized growth,"locus YBR171W, strain sec66, hits give low values",0.994
same,normalized growth,"locus YBR229C, strain ROT2, hits give low values",0.988
same,normalized growth,"locus YBR231C, strain swc5, hits give low values",1.01
same,normalized growth,"locus YBR279W, strain paf1, hits give low values",0.978
same,normalized growth,"locus YCL011C, strain gbp2, hits give low values",0.991
same,normalized growth,"locus YCL016C, strain dcc1, hits give low values",0.968
same,normalized growth,"locus YCL029C, strain bik1, hits give low values",0.977
same,normalized growth,"locus YCL061C, strain MRC1, hits give low values",0.999
same,normalized growth,"locus YCL069W, strain vba3, hits give low values",0.973
same,normalized growth,"locus YCR088W, strain abp1, hits give low values",0.997
same,normalized growth,"locus YDL005C, strain med2, hits give low values",0.983
same,normalized growth,"locus YDL035C, strain GPR1, hits give low values",0.982
same,normalized growth,"locus YDL040C, strain nat1, hits give low values",0.99
same,normalized growth,"locus YDL074C, strain BRE1, hits give low values",0.999
same,normalized growth,"locus YDL101C, strain DUN1, hits give low values",0.985
same,normalized growth,"locus YDL134C, strain PPH21, hits give low values",0.977
same,normalized growth,"locus YDL185W, strain tfp1, hits give low values",0.979
same,normalized growth,"locus YDL192W, strain arf1, hits give low values",0.982
same,normalized growth,"locus YDR001C, strain nth1, hits give low values",0.998
same,normalized growth,"locus YDR069C, strain doa4, hits give low values",1.01
same,normalized growth,"locus YDR101C, strain arx1, hits give low values",0.997
same,normalized growth,"locus YDR137W, strain rgp1, hits give low values",0.982
same,normalized growth,"locus YDR150W, strain NUM1, hits give low values",0.994
same,normalized growth,"locus YDR159W, strain sac3, hits give low values",1
same,normalized growth,"locus YDR162C, strain NBP2, hits give low values",0.984
same,normalized growth,"locus YDR195W, strain ref2",0.99
same,normalized growth,"locus YDR297W, strain sur2, hits give low values",1.01
same,normalized growth,"locus YDR318W, strain mcm21, hits give low values",0.986
same,normalized growth,"locus YDR334W, strain swr1, hits give low values",0.984
same,normalized growth,"locus YDR335W, strain msn5, hits give low values",0.952
same,normalized growth,"locus YDR388W, hits give low values",0.981
same,normalized growth,"locus YDR392W, strain spt3, hits give low values",0.189 (active)
same,normalized growth,"locus YDR502C, strain sam2, hits give low values",0.983
same,normalized growth,"locus YEL003W, strain gim4, hits give low values",0.999
same,normalized growth,"locus YEL037C, strain rad23, hits give low values",0.954
same,normalized growth,"locus YEL061C, strain CIN8 (second series), hits give low values",0.989
same,normalized growth,"locus YEL061C, strain CIN8, hits give low values",0.993
same,normalized growth,"locus YER015W, strain faa2, hits give low values",0.995
same,normalized growth,"locus YER016W, strain bim1, hits give low values",0.984
same,normalized growth,"locus YER110C, hits give low values",0.977
same,normalized growth,"locus YER111C, strain swi4, hits give low values",0.979
same,normalized growth,"locus YER155C, strain BEM2 (second series), hits give low values",0.948
same,normalized growth,"locus YER155C, strain BEM2, hits give low values",0.983
same,normalized growth,"locus YER167W, strain BCK2, hits give low values",0.983
same,normalized growth,"locus YFR010W, strain ubp6, hits give low values",0.922
same,normalized growth,"locus YGL078C, strain dbp3, hits give low values",0.984
same,normalized growth,"locus YGL086W, strain mad1, hits give low values",0.987
same,normalized growth,"locus YGL167C, strain pmr1, hits give low values",0.997
same,normalized growth,"locus YGL173C, strain kem1, hits give low values",1.02
same,normalized growth,"locus YGL227W, strain vid30, hits give low values",0.993
same,normalized growth,"locus YGL240W, strain doc1, hits give low values",1.02
same,normalized growth,"locus YGL248W, strain PDE1, hits give low values",0.996
same,normalized growth,"locus YGL253W, strain hxk2, hits give low values",0.766 (active)
same,normalized growth,"locus YGR078C, strain PAC10, hits give low values",1
same,normalized growth,"locus YGR135W, strain pre9, hits give low values",0.972
same,normalized growth,"locus YGR229C, strain SMI1, hits give low values",0.989
same,normalized growth,"locus YGR252W, strain gcn5, hits give low values",0.946
same,normalized growth,"locus YHR013C, strain ard1, hits give low values",0.953
same,normalized growth,"locus YHR027C, strain rpn1, hits give low values",1.01
same,normalized growth,"locus YHR030C, strain SLT2, hits give low values",0.986 and 1
same,normalized growth,"locus YHR079C, strain IRE1 (second series), hits give low values",0.979
same,normalized growth,"locus YHR079C, strain IRE1, hits give low values",1.01
same,normalized growth,"locus YHR094C, strain hxt1, hits give low values",0.978
same,normalized growth,"locus YHR129C, strain ARP1, hits give low values",0.986
same,normalized growth,"locus YHR142W, strain chs7, hits give low values",0.812 (active)
same,normalized growth,"locus YHR200W, strain rpn10, hits give low values",0.985
same,normalized growth,"locus YIL066C, strain RNR3, hits give low values",0.99
same,normalized growth,"locus YIL073C, strain SPO22, hits give low values",0.946
same,normalized growth,"locus YIL125W, strain kgd1, hits give low values",0.99
same,normalized growth,"locus YIR030C, strain dcg1, hits give low values",0.983
same,normalized growth,"locus YJL092W, strain hpr5, hits give low values",0.973
same,normalized growth,"locus YJL095W, strain BCK1 (second series), hits give low values",0.998
same,normalized growth,"locus YJL095W, strain BCK1, hits give low values",1.03 and 1.02
same,normalized growth,"locus YJL115W, strain asf1, hits give low values",0.975
same,normalized growth,"locus YJL129C, strain trk1, hits give low values",0.973
same,normalized growth,"locus YJL134W, strain LCB3, hits give low values",0.99
same,normalized growth,"locus YJL154C, strain vps35, hits give low values",0.983
same,normalized growth,"locus YJL164C, strain tpk1, hits give low values",0.987
same,normalized growth,"locus YJL166W, strain qcr8, hits give low values",1.03
same,normalized growth,"locus YJL168C, strain set2, hits give low values",0.983
same,normalized growth,"locus YJL187C, strain SWE1 (second series), hits give low values",1
same,normalized growth,"locus YJL187C, strain SWE1, hits give low values",0.998
